According to PubChem BioAssay (NCATS):
Values joined by “and” are separate entries in the source; they are usually repeats but may differ in a detail not shown here. Equal values may be shown once. Results filed as inconclusive are left out. Values without a mark were called inactive. Active and inactive are the calls of the source. Calls come from the whole dose curve; as a rule, active = well fitted inhibition curve with a large enough effect; inconclusive = small, poorly fitted or top-dose-only effect; inactive = flat fitted curve, though single readings scatter.

Assay: Drug repurposing screens with cells derived from glioblastoma tumor samples (AID 1345199); note: nearly all actives have a fitted effect of over 40% in size
Settings: GBM patient neurospheres viability, ATP luminescence, 48 h
Method in brief: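 Primary testing used CD133+ neurospheres from four GBM patients, seven concentrations, 48 h exposure and ATP-based viability; confirmation added three slower-growing patient lines.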

[1] = at 45.9 µM (top of the series), tumour line B
[2] = at 45.9 µM (top of the series), tumour line D
[3] = at 46.1 µM (top of the series), tumour line C
[4] = at 46 µM (top of the series), tumour line A
% is set by controls: 0 for no effect and ±100 for the full control effect; potency is the fitted concentration of half-maximal effect.

Structure (SMILES): O=C(Nc1ccc(/C=C/c2ccc(NC(=O)c3cc(S(=O)(=O)O)c4cccnc4c3O)cc2S(=O)(=O)O)c(S(=O)(=O)O)c1)c1cc(S(=O)(=O)O)c2cccnc2c1O
- activity, negative = cell killing [1]: -15.1%
- activity, negative = cell killing [2]: 6.57%
- activity, negative = cell killing [3]: -10.9%

Structure (SMILES): Nc1ncnc(Nc2ccc(Cl)cc2)n1
- activity, negative = cell killing [1]: -4.5%
- activity, negative = cell killing [2]: -28%
- activity, negative = cell killing [3]: -9.25%
- Potency (tumour line A): 35.5 µM (active)

Structure (SMILES): OCC(O)COc1ccc(Cl)cc1 (stereo unspecified)
- activity, negative = cell killing [1]: -4.12%
- activity, negative = cell killing [2]: -2.58%
- activity, negative = cell killing [4]: -5.56%
- activity, negative = cell killing [3]: -6.48%

Structure (SMILES): CCC(CN)CC(C)CCNCC(O)CNCC(C)CC(CC)CN (stereo unspecified)
- activity, negative = cell killing [1]: -0.989%
- activity, negative = cell killing [2]: -7.35%
- activity, negative = cell killing [4]: -19.2%
- activity, negative = cell killing [3]: -0.671%

Structure (SMILES): NCCC(=O)[N-][C@@H](Cc1cnc[nH]1)C(=O)O.[Zn]
- activity, negative = cell killing [1]: -11.4%
- activity, negative = cell killing [2]: -14.7%
- activity, negative = cell killing [3]: 0.418%

Structure (SMILES): CC(=O)O[C@H]1C[C@@H]2CC[C@@H]3[C@H](CC[C@@]4(C)[C@H]3C[C@H](N3CC[N+](C)(C)CC3)[C@@H]4OC(C)=O)[C@@]2(C)C[C@@H]1N1CC[N+](C)(C)CC1
- activity, negative = cell killing [1]: -3.42%
- activity, negative = cell killing [2]: 1.51%
- activity, negative = cell killing [3]: 2.56%

Structure (SMILES): O=C1O[C@@H]2[C@@H](O)[C@H](O)O[C@@H]2[C@H]1O
- activity, negative = cell killing [1]: -11.2%
- activity, negative = cell killing [2]: -1.84%
- activity, negative = cell killing [4]: -28.6%
- activity, negative = cell killing [3]: -14%

Structure (SMILES): C[C@H](CSC(=O)c1ccccc1)C(=O)N1C[C@@H](Sc2ccccc2)C[C@H]1C(=O)O
- activity, negative = cell killing [1]: -6.07%
- activity, negative = cell killing [2]: 2.27%
- activity, negative = cell killing [4]: -16.6%
- activity, negative = cell killing [3]: -10.8%

Structure (SMILES): CCCCCCCCCCCCCCCC(=O)OC[C@@H](COP(=O)([O-])OCC[N+](C)(C)C)OC(=O)CCCCCCCCCCCCCCC
- activity, negative = cell killing [1]: -16.6%
- activity, negative = cell killing [2]: 2.92%
- activity, negative = cell killing [3]: 0.955%

Structure (SMILES): CC(C)(C)CC(=O)OCC(=O)[C@@]12OC(C)(C)O[C@@H]1C[C@H]1[C@@H]3CCC4=CC(=O)C=C[C@]4(C)[C@@]3(F)[C@@H](O)C[C@@]12C
- activity, negative = cell killing [1]: -19.8%
- activity, negative = cell killing [3]: -0.929%

Structure (SMILES): NC(=O)C[C@@H](N)C(=O)O
- activity, negative = cell killing [1]: 8.61%
- activity, negative = cell killing [2]: -4.07%
- activity, negative = cell killing [4]: 26.7%
- activity, negative = cell killing [3]: 22.9%

Structure (SMILES): CS(=O)(=O)Nc1cc2occ(NC=O)c(=O)c2cc1Oc1ccccc1
- activity, negative = cell killing [1]: -8.06%
- activity, negative = cell killing [2]: -12.9%
- activity, negative = cell killing [4]: -16.3%
- activity, negative = cell killing [3]: 0.0891%

Structure (SMILES): CCCCCCCC(=O)CC[C@@H]1[C@@H](C/C=C\CCCC(=O)OC(C)C)[C@@H](O)C[C@H]1O
- activity, negative = cell killing [3]: -21.1%
- Potency (tumour line A): 11.2 µM (active)
- Potency (tumour line D): 15.8 µM (active)

Structure (SMILES): CN[C@@H]1CCc2[nH]c3ccc(C(N)=O)cc3c2C1
- activity, negative = cell killing [1]: -9.15%
- activity, negative = cell killing [2]: -11.6%
- activity, negative = cell killing [3]: 28.3%

Structure (SMILES): Cc1ccc(/C(=C\CN2CCCC2)c2cccc(/C=C/C(=O)O)n2)cc1
- activity, negative = cell killing [3]: -12.4%
- Potency (tumour line A): 35.5 µM (active)

Structure (SMILES): CCOC(=O)Nc1ccc2c(c1)N(C(=O)CN(C)C)c1ccccc1CC2
- activity, negative = cell killing (at 99.2 µM (top of the series), tumour line C): -30.7%
- Potency (tumour line A): 44.7 µM (active)
- Potency (tumour line D): 56.2 µM (active)

Structure (SMILES): CCC(c1ccccc1)c1noc(CCN(CC)CC)n1 (stereo unspecified)
- activity, negative = cell killing [1]: -14.3%
- activity, negative = cell killing [2]: -10.2%
- activity, negative = cell killing [3]: -2.54%

Structure (SMILES): O=C(CCCN1CCC(n2c(=S)[nH]c3ccccc32)CC1)c1ccc(F)cc1
- activity, negative = cell killing [1]: -28.9%
- Potency (tumour line A): 8.91 µM (active)
- Potency (tumour line D): 11.2 µM (active)

Structure (SMILES): CCOC(=O)[C@H](CCc1ccccc1)N[C@@H](C)C(=O)N1CC2(C[C@H]1C(=O)O)SCCS2
- activity, negative = cell killing [1]: -13.1%
- activity, negative = cell killing [2]: 3.06%
- activity, negative = cell killing [4]: -27.1%
- activity, negative = cell killing [3]: 2.21%

Structure (SMILES): COc1cc2[nH]c(C)c(CCN3CCN(c4ccccc4)CC3)c2cc1OC
- activity, negative = cell killing [1]: -18.7%
- activity, negative = cell killing [3]: -15.6%
- Potency (tumour line A): 15.8 µM (active)

Structure (SMILES): COC[C@H](c1ccc(C(F)(F)F)cc1)N1CCN(C2(C)CCN(C(=O)c3c(C)ncnc3C)CC2)C[C@H]1C
- activity, negative = cell killing [1]: -1.49%
- activity, negative = cell killing [2]: -13.4%
- activity, negative = cell killing [3]: 5.67%
- Potency (tumour line A): 11.2 µM (active)

Structure (SMILES): O=C1C(c2[nH]c3ccc(S(=O)(=O)O)cc3c2O)=Nc2ccc(S(=O)(=O)O)cc21
- activity, negative = cell killing [1]: -3.91% and -0.988% and -8.05%
- activity, negative = cell killing [2]: -5.52% and -3.79% and -6.7%
- activity, negative = cell killing [4]: -11.9%
- activity, negative = cell killing [3]: 2.85% and 2.31% and 15%

Structure (SMILES): CCC(=O)OCC(=O)[C@@]1(OC(=O)CC)[C@@H](C)C[C@H]2[C@@H]3CCC4=CC(=O)C=C[C@]4(C)[C@@]3(Cl)[C@@H](O)C[C@@]21C
- activity, negative = cell killing [1]: -9.44%
- activity, negative = cell killing [3]: -19%
- Potency (tumour line A): 10 µM (active)

Structure (SMILES): CC(C(=O)O)c1ccc(C2CCCCC2)c2ccccc12 (stereo unspecified)
- activity, negative = cell killing [1]: -3.21%
- activity, negative = cell killing [2]: -15.4%
- activity, negative = cell killing [3]: -7.75%

Structure (SMILES): CO[C@H]1[C@@H](O)[C@H](N)[C@@H](O[C@H]2O[C@H]([C@H](C)N)CC[C@H]2N)[C@H](O)[C@@H]1N(C)C(=O)CN
- activity, negative = cell killing [1]: -11.8%
- activity, negative = cell killing [2]: -4.2%
- activity, negative = cell killing [3]: -7.2%

Structure (SMILES): O=P(O)(O)OC(Cn1cncn1)(Cn1cncn1)c1ccc(F)cc1F
- activity, negative = cell killing [1]: -3.57%
- activity, negative = cell killing [2]: -9.38%
- activity, negative = cell killing [3]: 14%
